The text below walks through data of PubChem BioAssay (NCI).

About 83,000 compounds went through this panel and 20% of them were active in at least one assay; those are over-represented in the sample as a whole.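 96-well plates, one dose, 48 hours. Percent growth reported; active if below 10.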 Unmarked numbers belong to inactive results. Activity calls are given as the source filed them.

This assay relates to SNB-19 CNS. The experiment in a line: NCI-60 one-dose screen, 48 h (100 = growth as untreated, 0 = no growth, -100 = all killed). To be noted: 10 µM unless noted.
For the compound `FC(F)(F)c1cc(-c2nnc3n2N=C(N2CCCC2)CS3)cc(C(F)(F)F)c1`, the growth was 65.4%.

Consider `Clc1ccc(C2=NN(c3ccc(Cl)cc3)C(c3cccc(Nc4ccnc5cc(Cl)ccc45)c3)C2)cc1` (stereo not given), for which the growth was 82.3%.

As for `C=CCN(/C=C/CN(CC=C)CC=C)CC=C`, the growth was 97.8%.

On to `COc1ccc(-c2nnc3c4[nH]cnc4ncn23)c(OC)c1`, for which the growth is 96%.

Take `Cc1ccc(S(=O)(=O)NCCN2c3nc4ccccc4cc3Sc3cc4ccccc4nc32)cc1`: the growth was 64.3%.

For `O=C(CNC(=O)c1cccc2ccccc12)Nc1ccccc1Oc1cccc(O)c1`, the growth is 38% [5 µM].

As for `COc1ccc2c(=O)c(OC)c(-c3cc(OC)c(OC)c(OC)c3)oc2c1`, the growth is 92.5%.

With `COc1cnc2c(c1)C(=O)c1c-2n(CCCN2CCC(O)CC2)c(=O)c2cc(F)ccc12`, the growth is 14%.

`O=C(/C=C/c1c(-c2ccccc2)[nH]c2ccccc12)S(=O)(=O)c1ccccc1`: the growth was 82.4%.

With `O=C(Nc1nc2c(C(F)(F)F)cccc2s1)c1cc(Cl)ccc1O`, the growth is 10.2%.

As to `CCN(CC)CCOCC[C@H]1CC[C@H]2[C@@H]3[C@H](C)Cc4cc(OS(N)(=O)=O)ccc4[C@H]3CC[C@]12C`, the growth is -94.4% (active).

As for `NS(=O)(=O)c1ccc(N2CC(c3nc4ccccc4[nH]3)CC2=O)cc1` (stereo not given), the growth was 101%.

Regarding `COc1cnc2c(c1)C(=O)c1c-2n(CCCN2CCCC2)c(=O)c2cc(F)ccc12`, the growth is 19.7%.

Take `COc1ccc(-n2cnc3cc(C(=O)N4CCCCC4)ccc32)cc1`: the growth is 94.3%.

As for `COc1cc(-c2n[nH]nc2-c2ccccn2)cc(OC)c1OC`, the growth was 94.8%.

As for `COc1cc(C2=NN(C=O)C(c3cccc(Nc4ccnc5cc(Cl)ccc45)c3)C2)cc(OC)c1OC` (stereo not given), the growth is 76.2%.

For `Cc1sc2nc(NCc3ccccc3)[nH]c(=O)c2c1C`, the growth is 69%.

For the compound `CC(=O)N1N=C(c2ccc(Nc3nc(NCCO)nc(NCCO)n3)cc2)CC1c1ccc(Cl)cc1` (stereo not given), the growth is 86.3%.

As to `COc1ccc(N2CCN(CC(=O)N3CCN(c4nnc(-c5ccc(Cl)cc5)c(-c5ccc(Cl)cc5)n4)CC3)CC2)cc1`, the growth is 76%.

Turning to `C1CCC(C(CC2CCCCN2)C2CCCCC2)CC1` (stereo not given), the growth was 13.2%.

For the compound `Cc1cc2c(cc1C)[n+](Cc1ccc3ccccc3c1)cn2Cc1ccc2ccccc2c1`, the growth was -77.2% (active).

`COc1ccc(Oc2ccccc2NC(=O)CNC(=O)c2cccc3ccccc23)cc1`: the growth was 51.4% [5 µM].

For the compound `COc1cccc(N2CCN(CC(=O)N3CCN(c4nnc(-c5ccc(Cl)cc5)c(-c5ccc(Cl)cc5)n4)CC3)CC2)c1`, the growth is 77.1%.

`CC(=O)N1N=C(c2ccc3c(c2)OCO3)CC1c1c(C)nn(-c2ccccc2)c1N(C)Cc1ccccc1` (stereo not given): the growth is 64.8%.

As for `COc1ccc(C(=O)/C=C/c2cccc(Nc3ccnc4cc(Cl)ccc34)c2)cc1`, the growth was 51.3%.

For `COc1cc(C2CC(C3C(=O)N(C)C(=O)N(C)C3=O)=NN2c2cc(Cl)cc(Cl)c2)cc(OC)c1OC` (stereo not given), the growth is 91.7%.

In the case of `O=C1NC(=O)/C(=C\c2ccco2)S1`, the growth is 101%.

`COc1ccc2nc(-c3ccc(Cl)cc3)cc(-c3nnc(SCC(=O)Nc4ccc(C(C)=O)cc4)n3-c3ccccc3)c2c1`: the growth was 105%.

With `O=C(CNC(=O)c1cccc2ccccc12)Nc1ccccc1Cc1ccccc1`, the growth was 54.3% [5 µM].

With `CCCCc1n(Cc2ccc3ccccc3c2)cc[n+]1Cc1ccc2ccccc2c1`, the growth was -22.9% (active).

On to `COc1cc(C2CC(C3C(=O)N(C)C(=O)N(C)C3=O)=NN2C=O)cc(OC)c1OC` (stereo not given), for which the growth is 100%.

`Nc1ncnc2c1CN(Cc1ccccc1)CC2`: the growth was 104%.

For `CCOC(=O)c1sc(NC(=O)COc2cccc(/C=C3\Cc4ccc(Cl)cc4C3=O)c2)nc1C`, the growth was 99.9%.

In the case of `COC(=O)[C@H](CCCCNC(=O)OCc1ccccc1)NC(=O)[C@@H](NC(=O)Nc1cc(C(F)(F)F)cc(C(F)(F)F)c1)C(C)C`, the growth is 28% [100 µM].

As for `CCN(CC)c1ccc(C(=C2C=CC(=[N+](CC)Cc3cccc(S(=O)(=O)O)c3)C=C2)c2ccc(N(CC)Cc3cccc(S(=O)(=O)O)c3)cc2)cc1`, the growth was 56.9%.

As for `O=C(CNC(=O)c1cccc2ccccc12)Nc1ccccc1Oc1ccc(O)cc1`, the growth was 51.9% [5 µM].

As to `COc1cc(C(=O)/C=C/c2cccc(Nc3ccnc4cc(Cl)ccc34)c2)cc(OC)c1OC`, the growth is 20.3%.

Take `CN1C(=O)C(C2=NN(C=O)C(c3ccc(F)cc3)C2)C(=O)N(C)C1=O` (stereo not given): the growth was 92.4%.

Regarding `O=CN1N=C(c2ccc(Nc3ccnc4cc(Cl)ccc34)cc2)CC1c1ccc(Cl)cc1` (stereo not given), the growth was 44.5%.

For `COc1cccc(-c2nc3cc(NC(=O)c4ccc(Cl)c(C#N)c4)ccc3o2)c1`, the growth was 5.09% (active).
